The panel holds about 79,000 compounds, 15% with a hit somewhere; the sample as a whole holds those more often. The source made the active and inactive calls. Cut-off read from the data, not from the text of the source: active = growth inhibition above about 70%; inactive = the rest.
Assays:
[1] = NCI Yeast Anticancer Drug Screen. Data for the rad50 strain (AID 155);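 note: 0% = growth of vehicle-only cultures of the same strain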; conditions: S. cerevisiae rad50 strain growth inhibition; at 50.0 µM; hits give high values
Method in brief: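 Vehicle-treated cultures provide the reference for the growth inhibition reported for compound-exposed, repair-deficient yeast.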

[2] = NCI Yeast Anticancer Drug Screen. Data for the mec2-1 strain (AID 157); conditions: S. cerevisiae mec2-1 strain, at 50.0 µM, hits give high values
Method in brief: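 Vehicle-treated cultures served as reference for growth inhibition of compound-exposed mec2-1 yeast.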

[3] = NCI Yeast Anticancer Drug Screen. Data for the sgs1 mgt1 strain (AID 161);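 note: 0% = growth of cultures given vehicle only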; conditions: S. cerevisiae sgs1 mgt1 strain, at 50.0 µM, hits give high values
Method in brief: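 Inhibition of yeast growth, normalised to vehicle-treated controls, is reported for a strain bearing genetic alterations in DNA damage repair.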

[4] = NCI Yeast Anticancer Drug Screen. Data for the cln2 rad14 strain (AID 165);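 note: 0% = growth equal to vehicle treated cultures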; conditions: S. cerevisiae cln2 rad14 strain, at 50.0 µM, hits give high values
Method in brief: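 Each compound was tested on cln2 rad14 yeast. Inhibition of growth was calculated against vehicle-exposed controls.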

[5] = NCI Yeast Anticancer Drug Screen. Data for the bub3 strain (AID 167); conditions: S. cerevisiae bub3 mutant strain, at 50.0 µM, hits give high values
Method in brief: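 Mutant yeast screening strain plus compound; vehicle-treated cultures serve as the 0% inhibition reference.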

[6] = NCI Yeast Anticancer Drug Screen. Data for the mlh1 rad18 strain (AID 175); conditions: S. cerevisiae mlh1 rad18 strain growth inhibition; at 50.0 µM; hits give high values
Method in brief: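 Vehicle-treated cultures served as the reference for growth inhibition in a yeast strain carrying DNA damage repair alterations exposed to each compound.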

Measured: growth inhibition

O=C(c1ccccc1)C1N=NN(Cc2ccccc2[N+](=O)[O-])C1C(=O)c1ccccc1 (stereo unspecified)
inactive: [1] -6.75% | [2] -30.9% | [3] -25.1% | [4] -57.5% | [5] -1.45% | [6] -0.65%

CC1C2CC(CC2(C)O)C1(C)C (stereo unspecified)
inactive: [1] 8.45% | [2] -3.1% | [3] 3.35% | [4] 9.05% | [5] -3.3% | [6] -7.35%

COc1cc(C2C3=C(COC3=O)OC(C)(C)Oc3cc4c(cc32)OCO4)cc(OC)c1OC (stereo unspecified)
inactive: [1] 4.95% | [2] -11.8% | [3] 14.8% | [4] 52.9% | [5] -8.8% | [6] 22%

CC(=O)NC1=CC(=O)c2cc(C)cc(O)c2C1=O
inactive: [1] 23.3% | [2] 21.9% | [3] 20.1% | [4] 16.2% | [5] 28.1% | [6] -14.6%

CC(=O)Oc1ccccc1/C=C1\N=C(c2ccccc2)OC1=O
inactive: [1] -5.25% | [2] 2.25% | [3] 1.85% | [4] -30.2% | [5] -5.25% | [6] -6.4%

N#C/C(=C\c1ccccc1Cl)C(N)=S
inactive: [1] 10.6% | [2] 11.2% | [3] 1.15% | [4] 8% | [5] -27.4% | [6] 6.05%

Cc1ccc2c(c1)CC1(C2=O)[C@H](c2ccccc2)C2C(=O)c3ccc(C)cc3C2[C@H]1c1ccccc1 (stereo partly specified)
inactive: [1] -14.8% | [2] 13.5% | [3] -0.15% | [4] -11.1% | [5] 14.6% | [6] 9.5%

N=c1nccnn1O
inactive: [1] 6.45% | [2] 13.2% | [3] -8.2% | [4] 10.4% | [5] -6.5% | [6] 3.95%

Cc1ccc(NC(=O)C(=O)Cc2cc[n+]([O-])cc2)cc1
inactive: [1] -1.9% | [2] -1.5% | [3] 11.9% | [4] 7.6% | [5] 3.55% | [6] 4.05%

NC1=NC(=O)C2(CCCCC2)S1
inactive: [1] -9.6% | [2] -4.8% | [3] -21.2% | [4] -47.6% | [5] -8% | [6] -24.6%

CCCCOC(=O)CC(C(=O)OCCCC)N1CCNCC1 (stereo unspecified)
inactive: [1] -0.05% | [2] -9.95% | [3] -4.15% | [4] -50.6% | [5] -1.2% | [6] -3.1%

O=C(OCC1CCCO1)c1ccccc1Cl (stereo unspecified)
inactive: [1] 11.8% | [2] -10.2% | [3] -0.95% | [4] -6.6% | [5] 7.2% | [6] 0%

CC(O)C(=O)OCCOc1ccccc1 (stereo unspecified)
inactive: [1] 12.7% | [2] -6.3% | [3] -3.05% | [4] 5.5% | [5] -14.3% | [6] -140%

CCC1CN2C(=N1)c1ccccc1-c1cc([N+](=O)[O-])ccc12 (stereo unspecified)
active: [1] 94% | [6] 94.2%
inactive: [2] 43% | [3] -20.2% | [4] 51.3% | [5] 54%

COCCCNc1nc(N)c(C#N)c(C#N)c1C#N
inactive: [1] 4.3% | [2] -6.15% | [3] 2.85% | [4] 3.45% | [5] 19.3% | [6] 22.2%

CN(C)CCCOc1ccc(/C=C2/CCC/C(=C/c3ccc(OCCCN(C)C)cc3)C2=O)cc1
inactive: [1] 22.6% | [2] 14.8% | [3] 19.8% | [4] 26.1% | [5] 18.7% | [6] 3.35%

CCOC(=O)c1cc(C)nc(Cl)c1[N+](=O)[O-]
inactive: [1] 19.4% | [2] 5.9% | [3] 4.35% | [4] 0.65% | [5] -3.45% | [6] 6.95%

COC(=O)C(=C/c1ccc(OC)cc1)/C(C(=O)O)=C(/C)c1ccccc1
inactive: [1] 9.9% | [2] 17.1% | [3] -14.2% | [4] -11.2% | [5] -18.6% | [6] -9.8%

OC1CCCCCCCCCCC1C(O)(C(F)(F)F)C(F)(F)F (stereo unspecified)
active: [1] 99.3% | [2] 99.5% | [3] 99.8% | [4] 99% | [5] 99.6% | [6] 98.8%

C[n+]1ccc(Nc2ccc(NC(=O)c3ccc(N)cc3)cc2)cc1
inactive: [1] 12.9% | [2] 20.4% | [3] 8.6% | [4] -5.05% | [5] 6.25% | [6] 17.4%

CC1(C)CCC(C)(C)C1C(=O)NC(O)C(=O)O (stereo unspecified)
inactive: [1] -21.4% | [2] 8.8% | [3] -33% | [4] -2.2% | [5] 3.25% | [6] -9.8%

CCOC(=O)N1C(=O)c2ccccc2C1=O
inactive: [1] -7.35% | [2] -13.2% | [3] -16.8% | [4] -8.75% | [5] -13.3% | [6] -9.25%

COC(=O)/C(C#N)=C/NC(=S)Nc1ccccc1
inactive: [1] -48.1% | [2] -0.85% | [3] -44.5% | [4] 11.2% | [5] -26.3% | [6] -33.2%

CCc1ccc2c(c1)C(=O)c1c(c(-c3ccccc3)c3ccccc3c1-c1ccccc1)C2=O
inactive: [1] -5.95% | [2] -4.5% | [3] -6.4% | [4] -18.1% | [5] 13.8% | [6] 8.65%

C=CCN=C1NC(=O)C(CC(=O)Nc2ccc(C)cc2)S1 (stereo unspecified)
inactive: [1] -22.6% | [2] -0.25% | [3] 0.25% | [4] 17.4% | [5] 7.05% | [6] 7.65%

COc1ccc(C2OC(=N)C(=S)N2C)cc1O (stereo unspecified)
inactive: [1] -5.9% | [2] -15.6% | [3] -13.2% | [4] -22.7% | [5] 2.5% | [6] -4.15%

Cc1ccc(NC(=O)c2cccc(C(=O)Nc3ccc(C)c(Cl)c3)c2)cc1Cl
inactive: [1] -28.1% | [2] -16.6% | [3] -11.2% | [4] -35% | [5] -5.55% | [6] 8.6%

CCO/C=C1/N=C(c2cccc3ccccc23)OC1=O
inactive: [1] 3.15% | [2] -1.5% | [3] 5.7% | [4] -64.2% | [5] -1.85% | [6] 5.55%

CC(C)(C)C(c1ccccc1)[N+](C)(C)C (stereo unspecified)
inactive: [1] -22.2% | [2] -2% | [3] -2.05% | [4] 18.9% | [5] 15.2% | [6] 29.9%

C[n+]1ccccc1C(=O)O
inactive: [1] 29.3% | [2] 28.9% | [3] 50.4% | [4] 26.6% | [5] 31.3% | [6] 40.4%

Cc1cc(N2CCOCC2)nc2ccc(Cc3ccc4nc(N5CCOCC5)cc(C)c4c3)cc12
inactive: [1] 13.5% | [2] -10.2% | [3] -32.2% | [4] -24.2% | [5] -4.65% | [6] -4.4%

CC1=CCC2N=C(c3ccccc3)CC2(C)C1=O (stereo unspecified)
inactive: [1] 27.4% | [2] 21.6% | [3] 24.3% | [4] -11.3% | [5] -46.2% | [6] -16.6%

O=C(Nc1ccc(Cl)cc1)OCC#CCOC(=O)Nc1ccc(Cl)cc1
inactive: [1] 5.8% | [2] -2.75% | [3] -6.3% | [4] -2.05% | [5] -0.35% | [6] 2.1%

CC(C)C1CCC2(C)C(CCC3C(C)(CO)CCCC32O)C1 (stereo unspecified)
inactive: [1] -17.2% | [2] -6.85% | [3] 19.5% | [4] 1.45% | [5] 22.1% | [6] 10%

CC(C)(C)[Si](C)(C)OCCC1CC2(S(=O)(=O)C3=CC=C=C=C3)ON1CC2S(=O)(=O)c1ccccc1 (stereo unspecified)
inactive: [1] 6.8% | [2] -6.2% | [3] -1.45% | [4] -23.9% | [5] -20.4% | [6] 17.1%

CC(CCc1ccccc1)NC(=O)c1ccccc1 (stereo unspecified)
inactive: [1] 5% | [2] -40.1% | [3] -1.45% | [4] 11.2% | [5] 10.7% | [6] -16.6%

CC(=O)OC1/C=C(/C)CCC2OC2(C)CC2OC(=O)C3(CC3)C12 (stereo unspecified)
inactive: [1] 0.85% | [2] -20.5% | [3] -2% | [4] 10.7% | [5] 1% | [6] -7.2%

O=C1NC(=O)C(c2ccc(Cl)c(Cl)c2)N1 (stereo unspecified)
inactive: [1] 11.2% | [2] -10% | [3] -13.2% | [4] -13.7% | [5] -12.9% | [6] -3.55%

O=C(O)C(Br)C1(Br)c2ccccc2-c2ccccc21 (stereo unspecified)
active: [1] 99.3% | [2] 99.7% | [3] 99.7% | [4] 95.4% | [5] 97.3% | [6] 99.6%

C[C@]12CC[C@@H]3c4cc(OCC(F)(F)F)c(O)cc4/C(=N/O)C[C@H]3[C@@H]1CC[C@@H]2O
inactive: [1] -0.75% | [2] -4.55% | [3] 4.65% | [4] 17.6% | [5] 12.8% | [6] 13.2%

CC1CC(=O)C2CC(Cl)CCC2(C)C1C (stereo unspecified)
inactive: [1] -18.1% | [2] -22.6% | [3] -4.6% | [4] -45.4% | [5] -27.4% | [6] -6.05%

— PubChem BioAssay (NCI)
